In PubChem BioAssay (Tox21):
Inconclusive results are not listed. The source made the active and inactive calls. Unless noted, calls follow the shape of the full dose curve. Bridge positions count the residues as written; N and C are the ends. Square brackets hold non-standard residues; d marks the D form. Peptide text beside a SMILES is read from it. hArg = N=C(N)NCCCC[C@H](N)C(=O)O; Mpa = O=C(O)CCS

How the values were obtained:
[1] = biological target: Gonadotropin-releasing hormone receptor (Homo sapiens) (UniProt P30968); test: Human gonadotropin-releasing hormone receptor (GnRHR) small molecule agonists, calcium flux assay in GnRHR-HEK293 cells (AID 1920063); conditions: calcium flux fluorescence, agonist mode; series mostly up to 57.6 µM; also: nearly all actives have a fitted effect of over 35% in size
In short: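 Fluorescence kinetics (480 nm excitation, 540 nm emission; 3 min, 1 s steps) report calcium mobilisation in human GnRHR-HEK293 cells in agonist mode. Dye incubation: 1 h, 37 C.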

[2] = biological target: KiSS-1 receptor (Homo sapiens) (UniProt Q969F8); test: Human kisspeptin (KISS1R) small molecule agonists, calcium flux assay in KISS1R-HEK293 cells (AID 1920064; active = well fitted activation curve with a large enough effect in the repeat runs; also: potency is read from the fitted curve at half-maximal effect); conditions: KISS1R-HEK293, calcium flux fluorescence, agonist; series mostly up to 76.8 µM
In short: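 Measures KISS1R agonism through calcium-sensitive dye fluorescence in stably transfected HEK293 cells, read for 3 min after pin-tool compound delivery; 15-point titrations in triplicate.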

[3] = G protein-coupled receptor (GPCR) small molecule agonists, calcium flux assay: HEK293 wild type cell line counter screen (AID 1920065); conditions: HEK293 WT calcium flux, fluorescence, agonist mode; series mostly up to 57.6 µM
In short: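 Readout: fluorescence at 480 nm excitation/540 nm emission, sampled at 1 s intervals for 3 min. Cells had been cultured 18 h, then dye-loaded 1 h at 37 C before compound or ATP addition.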

[4] = p53 small molecule agonists, cell-based qHTS assay with human liver microsomes (AID 1963577); conditions: HCT-116 p53RE-bla with human liver microsomes, ratio, 16 h; series mostly up to 66 µM;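 also: p53 response element beta-lactamase reporter cells with liver microsomes plus NADPH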
In short: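 HLM-supplemented p53RE-bla reporter assay: 16 h compound exposure at 37 C, microsomes and NADPH each 0.5 mg/mL final, read by fluorescence intensity.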

[5] = p53 small molecule agonists, cell-based qHTS assay with rat liver microsomes (AID 1963578); conditions: HCT-116 p53RE-bla, beta-lactamase ratio, 16 h; series mostly up to 66 µM
In short: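 Quantitative HTS of the Tox21 10K library: p53RE-bla cells, rat liver microsomes plus NADPH at 0.5 mg/mL final each, 16 h at 37 C, beta-lactamase fluorescence detection.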

[6] = p53 small molecule agonists, cell-based qHTS assay with human liver microsomes: qHTS cell viability counter screen (AID 1963579); conditions: p53RE-bla HCT-116 viability, ATP luminescence, 16 h, HLM; series mostly up to 66 µM; also: nearly all actives have a fitted effect of over 45% in size
In short: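 Viability of p53RE-bla cells is measured as CellTiter-Glo luminescence following a 16 h, 37 C incubation with compound, liver microsomes from human donors and NADPH.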

[7] = p53 small molecule agonists, cell-based qHTS assay with rat liver microsomes: qHTS cell viability counter screen (AID 1963580); conditions: p53RE-bla HCT-116 + rat microsomes, ATP viability, 16 h; series mostly up to 66 µM; also: nearly all actives have a fitted effect of over 45% in size
In short: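 p53RE-bla HCT-116 cells (4,000/well) rested 5 h at 37 C, then given Tox21 compounds in DMSO with rat liver microsomes (0.5 mg/mL final) plus NADPH (0.5 mg/mL final) for 16 h at 37 C. Viability read by CellTiter-Glo luminescence after 30 min at room temperature.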

[8] = p53 small molecule agonists, cell-based qHTS assay: qHTS cell viability counter screen (AID 1963581); conditions: p53RE-bla HCT-116 viability, ATP luminescence, 16 h; series mostly up to 66 µM; also: nearly all actives have a fitted effect of over 45% in size
In short: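 In the same plates used for the p53 bla reporter, HCT-116 cells given compounds for 16 h at 37 C received CellTiter-Glo; luminescence was recorded 30 min later at room temperature.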

[9] = biological target: 5-hydroxytryptamine receptor 2A (Homo sapiens) (UniProt P28223); test: 5-hydroxytryptamine receptor 2A (HTR2A) small molecule antagonists, cell-based qHTS assay (AID 1963586); conditions: HTR2A-CHO cells, DOI-induced calcium flux, fluorescence; series mostly up to 61.5 µM; also: nearly all actives have a fitted effect of over 45% in size; also: potency is read from the fitted curve at half-maximal effect
In short: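 Antagonist-mode intracellular calcium assay: DOI (4 nM) added after 5 min compound pre-incubation at room temperature to dye-loaded HTR2A-CHO cells. Fluorescence followed for 3 min, sampled every second.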

[10] = biological target: Muscarinic acetylcholine receptor M1 (Homo sapiens) (UniProt P11229); test: Cholinergic receptor muscarinic 1 (CHRM1) small molecule antagonists, cell-based qHTS assay (AID 1963588); conditions: CHRM1-CHO antagonist mode, calcium flux fluorescence; series mostly up to 61.5 µM; also: nearly all actives have a fitted effect of over 40% in size
In short: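 CHRM1-CHO calcium-flux assay, antagonist mode. Cells were seeded 18 h, dye-loaded 1 h at 37 C and given compound for 5 min at RT, then acetylcholine was added at 50nM. FDSS fluorescence was read 3 min; 15 concentrations, three runs.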

[11] = biological target: Muscarinic acetylcholine receptor M1 (Homo sapiens) (UniProt P11229); test: Cholinergic receptor muscarinic 1 (CHRM1) small molecule agonists, cell-based qHTS assay (AID 1963589); conditions: CHRM1-CHO cells, agonist mode, calcium flux fluorescence; series mostly up to 76.8 µM; also: nearly all actives have a fitted effect of over 35% in size
In short: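 Each compound was tested at 15 concentrations across three independent runs on dye-loaded CHO cells stably expressing human CHRM1, reading intracellular calcium fluorescence kinetically at 1 sec intervals.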

[12] = cAMP Responsive Elements (CRE) small molecule agonists, cell-based qHTS assay (AID 1963590); conditions: CRE-bla HEK293T, beta-lactamase FRET ratio, 3 h; series mostly up to 92.4 µM
In short: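 Cell line: CRE-bla HEK 293T; medium DMEM/10% dialyzed FBS/0.1 mM NEAA/1 mM pyruvate/25 mM HEPES; 3 h compound exposure; beta-lactamase FRET readout after 2 h substrate loading at RT.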

[13] = biological target: Beta-2 adrenergic receptor (Homo sapiens) (UniProt P07550); test: Adrenergic beta2 receptor (ADRB2) small molecule antagonists, cell-based qHTS assay (AID 1963592); conditions: CHO-ADRB2 cells, isoproterenol-stimulated cAMP HTRF ratio, 0.5 h; series mostly up to 92.4 µM; also: nearly all actives have a fitted effect of over 50% in size
In short: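 Cells (CHO, stable ADRB2 overexpression) incubated 18-20hr at 37C; compounds added from DMSO; agonist mix (1nM isoproterenol, 100uM IBMX, 25uM Ro-20-1724) added; 0.5hr RT; d2-cAMP and anti-cAMP-cryptate added; 1hr RT; 665/615 nm read.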

[14] = biological target: D(2) dopamine receptor (Homo sapiens) (UniProt P14416); test: Dopamine D2 receptor (DRD2) small molecule agonists, cell-based qHTS assay (AID 1963594); conditions: HEK293-DRD2 cAMP HTRF, agonist mode, 30 min; series mostly up to 92.4 µM; also: nearly all actives have a fitted effect of over 35% in size
In short: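 HEK293 cells stably expressing DRD2 were cultured 24 h at 37 C, then given Ro20-1724 (0.1 mM final) and compounds for 10 min at room temperature. NKH477 (200nM) was then added for 30 min. cAMP was read by HTRF.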

[15] = biological target: D(2) dopamine receptor (Homo sapiens) (UniProt P14416); test: Dopamine D2 receptor (DRD2) small molecule antagonists, cell-based qHTS assay (AID 1963595; active = well fitted inhibition curve with a large enough effect in the signal ratio in the repeat runs, with a control signal flat; the % refers to the signal ratio); conditions: HEK293-DRD2 cAMP HTRF antagonist mode; series mostly up to 92.4 µM
In short: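 Human DRD2 antagonist qHTS measuring cAMP by HTRF. The cells are exposed to compound for 10 min, then to NKH477 (200 nM) and quinpirole (12 nM) for 30 min at RT, with Ro20-1724 (0.1 mM) present throughout.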

[16] = biological target: 5-hydroxytryptamine receptor 2A (Homo sapiens) (UniProt P28223); test: 5-hydroxytryptamine receptor 2A (HTR2A) small molecule agonists, cell-based qHTS assay (AID 1963587); conditions: HTR2A-CHO cells, calcium flux fluorescence, agonist mode; series mostly up to 76.8 µM; also: nearly all actives have a fitted effect of over 30% in size; also: potency is read from the fitted curve at half-maximal effect
In short: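 HTR2A-CHO cells, plated 18 h at 37 C/5% CO2, dye-loaded 1 h at 37 C; compounds in DMSO added by pin tool (agonist mode). Intracellular calcium flux read as kinetic fluorescence on FDSS over 2 min at 1 s intervals.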

[17] = cAMP Responsive Elements (CRE) small molecule antagonists, cell-based qHTS assay (AID 1963591; active = well fitted inhibition curve with a large enough effect in the signal ratio in the repeat runs, not every such curve was filed as active; the % refers to the signal ratio); conditions: CRE-bla HEK293T, beta-lactamase FRET ratio; series mostly up to 92.4 µM
In short: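 Inhibition of NKH477-driven (0.25 uM final) CRE-beta-lactamase signal in HEK293T cells, 3 h compound exposure at 37 °C, detected by FRET substrate fluorescence.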

[18] = Nuclear factor erythroid 2-related factor 2/antioxidant responsive element (Nrf2/ARE) small molecule agonists: luciferase reporter gene qHTS assay in human keratinocytes (AID 1919969); conditions: KeratinoSens HaCaT ARE-luciferase, luminescence, 24 h; series mostly up to 92.4 µM; also: nearly all actives have a fitted effect of over 35% in size
[19] = biological target: Beta-2 adrenergic receptor (Homo sapiens) (UniProt P07550); test: Adrenergic beta2 receptor (ADRB2) small molecule agonists, cell-based qHTS assay (AID 1963593); conditions: CHO-ADRB2 cells, cAMP HTRF, 30 min; series mostly up to 92.4 µM;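 also: CHO cells stably overexpressing human ADRB2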
In short: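 CHO cells stably over-expressing ADRB2 were plated overnight at 37C, then dosed with compounds plus a stimulation mix containing 100uM IBMX and 25uM Ro-20-1724 for 0.5hr at room temperature. cAMP was measured by HTRF competition, 1hr.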

Measured: Potency

Muscarinic acetylcholine receptor M1 (Homo sapiens), sequence (P11229 whole entry, looked up): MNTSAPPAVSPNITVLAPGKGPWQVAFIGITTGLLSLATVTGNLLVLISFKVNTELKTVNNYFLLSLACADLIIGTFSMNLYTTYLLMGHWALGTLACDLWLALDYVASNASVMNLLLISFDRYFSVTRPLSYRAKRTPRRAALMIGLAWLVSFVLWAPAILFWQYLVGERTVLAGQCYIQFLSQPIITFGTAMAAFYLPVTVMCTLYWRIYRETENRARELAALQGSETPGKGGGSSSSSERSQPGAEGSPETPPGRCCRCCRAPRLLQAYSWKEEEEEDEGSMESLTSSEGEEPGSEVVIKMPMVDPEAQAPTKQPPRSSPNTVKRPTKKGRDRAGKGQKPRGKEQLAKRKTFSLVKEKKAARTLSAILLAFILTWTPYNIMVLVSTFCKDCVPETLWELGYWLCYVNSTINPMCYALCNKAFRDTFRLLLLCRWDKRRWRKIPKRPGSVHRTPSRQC
KiSS-1 receptor (Homo sapiens), sequence (Q969F8 whole entry, looked up): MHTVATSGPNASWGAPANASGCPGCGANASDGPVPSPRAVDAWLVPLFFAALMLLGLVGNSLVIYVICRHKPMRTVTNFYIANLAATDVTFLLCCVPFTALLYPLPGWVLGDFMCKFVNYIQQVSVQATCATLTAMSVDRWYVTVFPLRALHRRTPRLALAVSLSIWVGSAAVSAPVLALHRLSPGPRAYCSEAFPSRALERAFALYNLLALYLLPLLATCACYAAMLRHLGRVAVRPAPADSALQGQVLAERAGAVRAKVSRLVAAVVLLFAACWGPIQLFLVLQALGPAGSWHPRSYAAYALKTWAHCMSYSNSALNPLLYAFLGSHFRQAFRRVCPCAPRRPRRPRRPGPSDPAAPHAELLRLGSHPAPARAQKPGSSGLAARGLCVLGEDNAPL
5-hydroxytryptamine receptor 2A (Homo sapiens), sequence (P28223 whole entry, looked up): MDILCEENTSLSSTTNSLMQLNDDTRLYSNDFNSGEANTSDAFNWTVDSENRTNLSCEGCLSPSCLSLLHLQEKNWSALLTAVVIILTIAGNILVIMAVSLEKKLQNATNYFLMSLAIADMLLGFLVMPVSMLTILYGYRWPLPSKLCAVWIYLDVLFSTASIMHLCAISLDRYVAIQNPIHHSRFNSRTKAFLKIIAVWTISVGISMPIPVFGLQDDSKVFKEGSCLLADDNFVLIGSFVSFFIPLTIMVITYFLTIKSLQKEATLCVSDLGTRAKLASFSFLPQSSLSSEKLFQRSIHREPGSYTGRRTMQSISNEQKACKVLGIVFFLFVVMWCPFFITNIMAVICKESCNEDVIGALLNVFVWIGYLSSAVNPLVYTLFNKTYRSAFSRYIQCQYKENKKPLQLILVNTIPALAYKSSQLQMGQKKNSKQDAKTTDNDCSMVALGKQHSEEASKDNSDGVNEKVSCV
D(2) dopamine receptor (Homo sapiens), sequence (P14416 whole entry, looked up): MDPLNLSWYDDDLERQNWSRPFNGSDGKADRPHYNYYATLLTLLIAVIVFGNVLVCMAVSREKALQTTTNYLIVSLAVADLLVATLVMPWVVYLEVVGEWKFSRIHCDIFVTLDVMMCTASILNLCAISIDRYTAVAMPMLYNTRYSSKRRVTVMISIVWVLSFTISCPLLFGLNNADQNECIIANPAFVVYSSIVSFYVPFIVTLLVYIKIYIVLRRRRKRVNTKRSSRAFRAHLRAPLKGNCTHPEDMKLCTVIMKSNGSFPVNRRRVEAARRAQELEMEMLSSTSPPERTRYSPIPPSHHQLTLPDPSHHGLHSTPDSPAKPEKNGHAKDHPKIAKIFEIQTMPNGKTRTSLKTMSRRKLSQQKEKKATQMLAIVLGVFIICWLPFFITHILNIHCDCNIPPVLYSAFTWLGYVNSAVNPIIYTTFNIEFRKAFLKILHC
Beta-2 adrenergic receptor (Homo sapiens), sequence (P07550 whole entry, looked up): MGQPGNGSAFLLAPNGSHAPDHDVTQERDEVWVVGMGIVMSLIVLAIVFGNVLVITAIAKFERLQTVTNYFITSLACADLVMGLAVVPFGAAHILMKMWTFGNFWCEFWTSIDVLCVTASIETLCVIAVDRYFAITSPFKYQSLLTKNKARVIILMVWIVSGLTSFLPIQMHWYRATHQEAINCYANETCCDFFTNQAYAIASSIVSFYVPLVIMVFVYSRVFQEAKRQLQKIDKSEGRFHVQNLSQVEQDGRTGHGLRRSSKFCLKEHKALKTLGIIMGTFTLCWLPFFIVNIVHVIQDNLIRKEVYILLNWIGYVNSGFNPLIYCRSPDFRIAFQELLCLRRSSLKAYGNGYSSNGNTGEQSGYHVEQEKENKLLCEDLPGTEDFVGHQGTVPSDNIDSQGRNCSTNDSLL
Gonadotropin-releasing hormone receptor (Homo sapiens), sequence (P30968 whole entry, looked up): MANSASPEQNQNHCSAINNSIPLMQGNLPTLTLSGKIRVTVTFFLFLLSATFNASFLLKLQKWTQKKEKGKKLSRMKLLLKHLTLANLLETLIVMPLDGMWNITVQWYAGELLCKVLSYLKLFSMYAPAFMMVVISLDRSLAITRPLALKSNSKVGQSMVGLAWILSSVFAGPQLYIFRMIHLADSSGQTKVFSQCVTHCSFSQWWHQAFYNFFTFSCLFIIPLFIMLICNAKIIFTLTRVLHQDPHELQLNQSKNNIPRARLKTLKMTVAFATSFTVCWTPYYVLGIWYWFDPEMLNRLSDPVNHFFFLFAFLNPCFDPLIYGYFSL

CCCCCCC[CH2][Sn]([Cl])([Cl])[CH2]CCCCCCC
active: [2] 48.9 µM
inactive: [1] | [3] | [4] | [5] | [6] | [7] | [8] | [9] | [10] | [11] | [12] | [13] | [14] | [15]

CN1C(=O)[C@@H](NC(=O)c2cc3ccccc3[nH]2)N=C(c2ccccc2)c2ccccc21
inactive: [1] | [2] | [3] | [4] | [5] | [6] | [7] | [8] | [9] | [16] | [10] | [11] | [12] | [17] | [13] | [14] | [15]

O=S(=O)(c1ccc(Cl)cc1)c1ccc(Cl)cc1
inactive: [18] | [2] | [3] | [5] | [6] | [11] | [12] | [13] | [14]
active: [9] 10.7 µM

O=S(=O)(O)c1cc(O)ccc1O
inactive: [6] | [7] | [8]

C=CC(=O)OCCCCO
inactive: [1] | [2] | [3] | [6] | [8] | [9] | [16] | [10] | [11] | [13] | [19] | [14] | [15]

O=[N+]([O-])c1ccccc1Cl
inactive: [9] | [16] | [10] | [11] | [13] | [19] | [14] | [15]

O=C1C(I)=CC(=C(c2cc(I)c(O)c(I)c2)c2ccccc2C(=O)O)C=C1I
inactive: [1] | [2] | [3] | [7] | [9] | [16] | [10] | [11] | [17] | [13] | [14] | [15]

CC(C)C[C@H](NC(=O)CNC(=O)[C@H](Cc1ccc(O)cc1)NC(=O)[C@H](CO)NC(=O)[C@H](Cc1c[nH]c2ccccc12)NC(=O)[C@H](Cc1cnc[nH]1)NC(=O)[C@@H]1CCC(=O)N1)C(=O)N[C@@H](CCCN=C(N)N)C(=O)N1CCC[C@H]1C(=O)NCC(N)=O (stereo in doubt)
inactive: [9] | [16] | [10] | [11]

S=C(SSC(=S)N1CCCCC1)N1CCCCC1
active: [16] 10.7 µM
inactive: [1] | [2] | [4] | [5] | [6] | [10] | [11] | [12] | [13] | [19] | [14] | [15]

CC(=O)N[C@@H](CO)C(=O)N[C@@H](CC(=O)O)C(=O)N[C@@H](CCCCN)C(=O)N1CCC[C@H]1C(=O)O (Ac-SDKP-OH)
inactive: [9] | [10] | [11]

NC(=O)[C@@H]1CSSCCC(=O)N[C@@H](CCCCN=C(N)N)C(=O)NCC(=O)N[C@@H](CC(=O)O)C(=O)N[C@@H](Cc2c[nH]c3ccccc23)C(=O)N2CCC[C@H]2C(=O)N1 ([Mpa][hArg]GDWPC-NH2; disulfide 1-7)
inactive: [16] | [10] | [11]
